Shown are actives, neighbours in structure and some others; about 7.2% of the full set was active somewhere.
FMDV inh – blocks foot and mouth disease virus; 1.2% of 410,000 active; FMDV antiviral cell-based qHTS; Potency, µM (titrated, usually from 57.9 µM), inactives show at the highest dose activity change, negative = inhibition, usual class: inhibitors; calls by dose curve; tested in HEK293T cells; also: read-out not given here; nearly all actives have a fitted effect of over 45% in size
Marburg entry inh – Marburg virus entry inhibition | Marburg virus pseudotyped entry inhibition, cell reporter | Potency, µM (highest dose often 37.8 µM), inactives show top-dose activity change, negative = inhibition, usual class: inhibitors | 1.8% of 300,000 active; calls by dose curve; tested in HEK293 cells
LASV entry inh – blocks Lassa virus binding to or entry into cells; 1.2% of 300,000 active; AID 540256; Potency, µM (top dose mostly 37.9 µM), for inactives: at the highest dose activity change, negative = inhibition, hits mostly inhibitors; Lassa virus pseudotype entry inhibition, cell reporter; calls by dose curve; tested in HEK293 cells; also: nearly all actives have a fitted effect of over 50% in size
HCV inh – HCV inhibition. Huh7.5.1 HCVcc-Cre infection, luciferase reporter, 44 h. Potency, µM (doses to about 41.8 µM), without a hit: at the top dose activity change, negative = inhibition, usual class: inhibitors. 3.4% of 340,000 active. AID 651820
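Reporter virus HCVcc-Cre (~0.5 moi) infects cells exposed to compound; seeding density 1,000 cells/well with 4 h settling beforehand. Luminescence, 15 sec read, taken 44 h post-infection following a 15 min RT substrate incubation.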
RE007 growth inh – less growth of the S. pombe RE007 Vpr strain | S. pombe RE007 Vpr strain, BacTiter-Glo ATP luminescence, 24 h | Potency, µM (series often up to 92.2 µM), for inactives: top-dose activity change, negative = less growth, usual class: inhibitors | 0.21% of 360,000 active | AID 651644; active = well fitted falling curve with a large enough effect; inconclusive = small, poorly fitted or top-dose-only effect; inactive = no such curve, though single readings can be large or run the other way; also: nearly all actives have a fitted effect of over 50% in size
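Fission yeast strain RE007, carrying one chromosomally integrated HIV-1 vpr copy, was seeded at OD 0.01 in PMG+AL medium with 23 nL pinned compound. After 24 h at 30 °C and 99% humidity, viability was read by BacTiter-Glo luminescence.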
Sm TGR block – S. mansoni TGR enzyme inhibition; purified TGR, DTNB reduction, TNB absorbance 405 nm; Potency, µM (series often up to 114 µM), inactives show top-dose activity change, negative = inhibition, most hits filed as inhibitors; AID 485364; 3% of 360,000 active; Q962Y6; also: nearly all actives have a fitted effect of over 60% in size
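Kinetic colorimetric format: TGR-catalysed, NADPH-driven DTNB reduction monitored via TNB absorbance. Enzyme dispensed at 20 nM; compound exposure 15 min at room temperature before reaction start.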
Starred values were filed as active, the others as inactive; ? = inconclusive; / = not tested or not shown; [ ] = dose if it differs, or a comment. Unless noted, calls follow the shape of the dose curve; as a rule, active = well fitted curve in the direction sought with a large enough effect; inconclusive = small, poorly fitted or top-dose-only effect, or another doubt; inactive = no such curve, though single readings can be large; an effect the other way counts as inactive or inconclusive. % is scaled to controls: 0 for no effect and ±100 for the full control effect; potency is read from the fitted curve at half-maximal effect.

SMILES	FMDV inh	Marburg entry inh	LASV entry inh	HCV inh	RE007 growth inh	Sm TGR block
CCCC(=O)NNC(=O)CCC(=O)NCc1ccccc1	4%	0%	-7%	-4%	-5%	2%
COC(=O)/C=C1/OC(c2ccccc2)=CC1=O	/	8%	/	/	/	/
CCCCCCCn1c2c(c(=N)c3c1CCC3)CCCC2	3.2µM*	?	?	4.5µM*	?	/
COC(=O)c1cscc1S(=O)(=O)Cc1ccccc1	1%	/	/	23%	6%	10µM*
CC(=O)Nc1ccc(S(=O)(=O)NCc2cccnc2)cc1	-13%	-3%	?	36%	-5%	5%
O=C(OCn1ncc(Br)c(Br)c1=O)c1ccc(F)cc1	14µM*	5.6µM*	13µM*	?	?	2µM*
Cc1ccc(NC(=O)c2ccccc2NS(=O)(=O)c2ccc(Cl)s2)cc1	35%	10µM*	?	11µM*	-1%	-8%
CNC(=O)c1cc(Oc2ccc(NC(=O)Nc3ccc(Cl)c(C(F)(F)F)c3)cc2)ccn1	20µM*	/	/	11µM*	1%	-12%
Cc1ccc(C(=O)O)cc1-n1c(C)ccc1-c1ccccc1	-25%	/	-2%[46.1 µM]	/	/	32µM*
COC(=O)c1ccc(NC(=O)c2cccc(N3C(=O)C4C5C=CC(C6CC56)C4C3=O)c2)cc1 (stereo unspecified)	?	?	?	5µM*	-1%	-1%
Cc1cc(C)cc(N2CCn3c2nc2c3c(=O)n(CCc3ccccc3)c(=O)n2C)c1	-29%	/	?	/	/	?
O=C(Nc1cccnc1)c1ccc(S(=O)(=O)c2ccc(Cl)cc2)cc1	28µM*	?	?	?	2%	-6%
Cc1cccc(C)c1NC(=O)C1(C)CSCC(=O)N1Cc1cccc(C(F)(F)F)c1 (stereo unspecified)	-10%	/	/	/	9%	/
c1ccc(Nc2nc(-c3cccnc3)nc3ccccc23)cc1	-17%	/	/	/	/	/
Cc1ccc(CN/C=C/C(=O)c2ccc(Br)cc2)cc1	22%	18%	-16%	-18%	-15%	6%
O=C(/C=C/c1ccc(F)cc1)Nc1cccc(S(=O)(=O)N2CCOCC2)c1	-21%	?	-27%	10µM*	0%	/
COc1ccc(C(=O)n2nc(-c3ccco3)nc2SC)cc1OC	0%	-6%	23%	0%	-20%	10µM*
COc1ccc(C(=O)N2N=C(c3ccccc3)CC2(O)C(F)(F)F)cc1 (stereo unspecified)	-15%	13µM*	?	-4%	-18%	-3%
CC(C)C[C@H]1CNC(=S)N1CC1CCCN1C[C@H](Cc1ccc(O)cc1)N1C[C@H](Cc2ccccc2)N(CC2CCCCCC2)C1=S (stereo partly specified)	-8%	/	/	7.9µM*	2%	/
COc1ccc(OC)c(NC(=O)c2cccn2-c2nnc(N3CCCCC3)s2)c1	16%	/	14%[46.1 µM]	/	/	1%
O=C(NCC1CCN(Cc2ccc(Cl)cc2)CC1)C1CCCN(c2ncnc3c2nc2n3CCCCC2)C1 (stereo unspecified)	10µM*	/	/	?	2%	-11%
Cc1ccc2c(c1)nnn2C1CCN(S(=O)(=O)c2ccc(C(=O)N3C(C)CCCC3C)cc2)CC1 (stereo unspecified)	?	7.9µM*	?	6.3µM*	4%	-2%
CCN(CC)P(=O)(Nc1ccc(C)cc1Br)c1ccc(N(C)C)cc1NC(=O)c1ccco1 (stereo unspecified)	-29%	11µM*	/	?	-14%	?
CCOc1ccccc1NC(=O)N1CCC(NC(=O)c2cccc(C)c2)CC1	-16%	-4%	0%	-9%	10%	25µM*
C#CCOCCOCCOCCNc1nc(N2CCN(C(=O)[C@H](Cc3ccc(O)cc3)n3cc(CCO)nn3)CC2)nc(N2CCN(C(=O)[C@H](Cc3ccc(O)cc3)n3cc(CCO)nn3)CC2)n1	/	22%	-1%	10%[8.37 µM]	/	40µM*
SMILES	FMDV inh	Marburg entry inh	LASV entry inh	HCV inh	RE007 growth inh	Sm TGR block
CCC(CC)C(=O)OCc1cc(=O)n2nc(C3CC3)sc2n1	47%	/	13%[46.1 µM]	/	/	-8%
CCSc1nc2cc(OC)c(OC)cc2c(=O)n1CC	0%	0%	-22%	5µM*	-24%	8%
Cc1ccc(NC(=O)c2ccc([N+](=O)[O-])o2)c(C)c1	-9%	/	/	14µM*	-27%	/
CCc1nn(CC(=O)N2CCN(c3cccc(C(F)(F)F)c3)CC2)c(=O)c2cccn12	-9%	?	2%[46.1 µM]	/	/	-13%
Cn1nc(C(=O)NCc2cccc(Cl)c2)c2c1-c1ccccc1SC2	24%	-1%[46.1 µM]	5%[46.1 µM]	/	/	1%
CNC(=S)N1N=C(c2ccc(C)cc2)CC1c1ccc(OC)cc1 (stereo unspecified)	-17%	-20%	?	?	9%	13%
Cc1ccc(C(=O)OCC(=O)c2cc(C)n(CC3CCCO3)c2C)cc1 (stereo unspecified)	-13%	?	-10%	?	14%	/
O=C(Cc1ccc(NC(=O)N2CCCCc3ccccc32)cc1)NCc1cccc(Br)c1	20%	/	-16%[46.1 µM]	/	/	-2%
O=c1[nH]c(Sc2ccc([N+](=O)[O-])cc2[N+](=O)[O-])nc2ccccc12	29%	/	/	?	1%	/
Cn1c(=O)c2c(nc(NCCCO)n2Cc2cccc(Br)c2)n(C)c1=O	?	-15%	-15%	-20%	3%	-2%
Cc1cccc2cc(CN(CC3CCCO3)C(c3nnnn3Cc3ccco3)C(C)C)c(=O)[nH]c12 (stereo unspecified)	0%	?	?	?	-2%	50µM*
CC(O)CN1C(=O)C(CC(=O)Nc2ccc(Cl)cc2)SC1=Nc1ccccc1 (stereo unspecified)	?	?	?	-11%	?	18µM*
S=C(NCc1ccco1)N1CCN(c2nc(-c3ccccc3)cs2)CC1	0%	-20%[46.1 µM]	0%	?	14%	6%
O=C(CC1N=C2c3ccccc3N=C(SCc3ccccc3Cl)N2C1=O)NCCc1ccccc1 (stereo unspecified)	29%	/	-10%[46.1 µM]	/	/	6%
COC(=O)c1ccc(C(=O)NCC2Cc3cc(F)cc(-c4cncnc4)c3O2)cc1 (stereo unspecified)	1%	/	/	/	/	/
NC(=O)Cn1c(S(=O)(=O)Cc2ccccc2)nc2ccccc21	-8%	5%	-14%	9%	-5%	/
Cc1[nH]n(-c2ccccc2)c(=O)c1C(=O)c1cccc(F)c1	-13%	10µM*	?	?	-6%	/
CCc1ccc(S(=O)(=O)c2nnn3c2nc(NCCC(C)C)c2cc(Cl)ccc23)cc1	-3%	-2%[46.1 µM]	/	/	/	-5%
COc1ccc(O)c(/C=N/NC(=O)c2ccc(CSc3nc(C)cc(C)n3)cc2)c1	?	?	?	5.6µM*	8%	2%
CCCCSc1nnc2c(n1)OC(c1ccc(Br)s1)Nc1ccccc1-2 (stereo unspecified)	45%	15%[46.1 µM]	25%[46.1 µM]	/	/	-20%

Assay outcomes deposited in PubChem BioAssay by National Center for Advancing Translational Sciences (NCATS).
